Out of some 48,000 compounds screened, about 13,000 (27%) showed an effect of 50% or more. This is one part of the list.

This experiment deals with Wolbachia pipientis. The experiment in a line: Anti-Wolbachia Cell-Based Screen. Type of experiment: functional. Details: scale not given: in the data most compounds retested in dose-response had high values. The conditions noted are these: 5 µM.
Turning to `Cc1ccc2c(c1)OC(C)(C)CC2NC(=O)C1CCN(C)CC1` (centres undefined), the “Percent Effect” value is on record as -0.1155%.
For `CCC(NC(=O)C(C)C)c1ccccc1C` (centres undefined), the “Percent Effect” value worked out at 112%.
As for `CN(C)C(=O)N[C@H]1CN(Cc2ccc3c(c2)OCO3)[C@@H]2CCCO[C@H]12.O=C(O)C(F)(F)F`, the “Percent Effect” value was found to be 93.48%.
On to `CC(C)COC1CC2(CCN(Cc3nccn3C)CC2)C1.O=C(O)C(F)(F)F`, for which the “Percent Effect” value is -0.08907%.
As to `Fc1cccnc1Oc1cc(F)c(CN2CCCC2)c(F)c1`, the “Percent Effect” value turned out to be 105.5%.
In the case of `COCC1CN(C(=O)CC2=CCCCC2)Cc2nnn(CC3CC3)c21` (centres undefined), the “Percent Effect” value is listed as 25.21%.
Turning to `Cc1ccc(-c2nc(CCNCc3ccncc3)co2)cc1`, the “Percent Effect” value is reported as 83.41%.
Take `CCn1cc2c(n1)C(COC)CN(C(=O)COc1ccccc1)C2` (centres undefined): the “Percent Effect” value is given as -10.51%.
On to `Cc1nc(-c2ccccc2C)n(CC(=O)NC2CCCC2)n1`, for which the “Percent Effect” value was 83.22%.
Turning to `CS(=O)(=O)Nc1cccc(CNC(=O)c2cccs2)c1`, the “Percent Effect” value is 8.71%.
For `Cc1cnc(CN2CCOC(CNc3cccnn3)C2)cn1` (centres undefined), the “Percent Effect” value is on record as 0.4879%.
Turning to `Cn1cc(-c2csc(N3CCN(c4nccs4)CC3)n2)cn1`, the “Percent Effect” value turned out to be -4.686%.
As for `Cc1ccsc1CN1CC2(CCN(C(=O)C3CC3)CC2)CC1C(=O)O` (centres undefined), the figure is -16.18%; as for `CC(=O)N1C[C@@H](c2ccsc2)[C@@H]2CN(Cc3ccccc3C)CC[C@@H]21`, 115.6%.
For the molecule `CCOc1cccc2c1OCC(=O)N(c1ccc3c(c1)OCO3)C2`, the “Percent Effect” value was determined as 112.1%.
Take `CCc1cc(N[C@H]2CCC[C@H]2CO)n2nccc2n1`: the “Percent Effect” value is on record as -20.55%.
Turning to `Cc1ccc(CNC(=O)NCC(=O)NC(C)(C)C)c(N2CCCC2)c1`, the “Percent Effect” value is reported as 2.082%.
Turning to `Cn1ccnc1CN1CCOCC(Cc2ccccn2)C1` (centres undefined), the “Percent Effect” value is listed as -4.289%.
For the molecule `O=C(Cn1cc(C(=O)O)ccc1=O)NCc1ccc(F)c(Cl)c1`, the “Percent Effect” value is given as 13.7%.
As for `C=C(C)COc1cccc(C(=O)N(C)Cc2cc(CC)no2)c1`, the “Percent Effect” value came to -19.24%.
For `CCC(=O)N(C)C1CCN(Cc2ncc(C)c(OC)c2C)CC1`, the “Percent Effect” value is reported as 9.191%.
With `COc1cc(CN(C)C(=O)NC2CC2)ccc1SC`, the “Percent Effect” value is listed as 1.322%.
As for `CC(C)N(C)Cc1cncc2c1CCN(C(=O)c1ccccc1F)C2.Cl.Cl`, the figure is -2.748%; as for `CCCc1noc(CN2CCN(CCC(C)C)CC2)n1`, 7.482%.
Consider `Cc1nc(C(=O)N2CCC(c3cc(CCO)n(C)n3)C2)co1` (centres undefined), for which the “Percent Effect” value stood at 113%.
Consider `CN(C)C(=O)COC[C@H]1CC[C@@H]2[C@@H](CCN2Cc2ccco2)O1.O=C(O)C(F)(F)F`, for which the “Percent Effect” value is 91.23%.
Under `Cc1nc(CN2CC[C@@H]3[C@@H](CCC(=O)N3CCc3c[nH]cn3)C2)co1` stands -20.08%.
Take `O=C(NCCNc1ncccn1)C1CCCC1`: the “Percent Effect” value came to 120%.
As for `COc1ccc(OCC(=O)NS(=O)(=O)c2ccc(Cl)s2)cc1`, the figure is 9.961%; as for `CC(C)C[C@H](NC(=O)CNC(=O)OC(C)(C)C)C(=O)OC(C)(C)C`, 3.003%; as for `Cc1nc2cc(C(=O)N3CCn4c(nnc4C4CC4)C3)ccc2s1`, 86.87%.
As for `O=C(CCc1ccccn1)N1CCCC1`, the figure is 132.5%; as for `Cc1ccc(NC2CCN(C(=O)c3ccsc3)CC2)nn1`, -4.871%.
Take `Nc1cc(C(=O)N2CCC3(CC2)Nc2ccccc2NC3=O)ccn1`: the “Percent Effect” value is 3.743%.
In the case of `COC(=O)N1CCCC(NC(=O)NCc2nc(C)cs2)C1` (centres undefined), the “Percent Effect” value is given as -5.295%.
Turning to `N#Cc1cccc(N2CCCC(CO)(CCOc3ccccc3)C2)n1` (centres undefined), the “Percent Effect” value worked out at -9.375%.
As for `OCCCN1CCCC1c1cccc(Br)c1` (centres undefined), the figure is -6.004%; as for `Cc1cc(C)c(C(=O)NC2CCN(c3ncccc3C#N)CC2)c(=O)[nH]1`, 4.704%; as for `O=S(=O)(C1CC1)N1CCCn2nnc(Cn3cccc3)c2C1`, 109%.
Consider `CCc1cnc(CN(C)C(=O)NC2CCN(c3ccccc3)C2)s1` (centres undefined), for which the “Percent Effect” value turned out to be 0.02013%.
As for `CNC(=O)N1CCC2(CC1)C(=O)N(C)c1c(F)cccc12`, the figure is 16.38%.
On to `Cc1oc(C)c(C(=O)N2CCCN(Cc3cscn3)CC2)c1C`, for which the “Percent Effect” value stood at 2.495%.
For the molecule `CCN(Cc1ccc2c(c1)OCO2)c1ncc(S(N)(=O)=O)s1`, the “Percent Effect” value stood at -18.45%.
For the molecule `Fc1ccccc1CN1CCCC2(CCN(c3ncccn3)CC2)C1.O=C(O)C(F)(F)F`, the “Percent Effect” value was 3.614%.
With `CCC[C@H]1CN(C2CCOCC2)C[C@@H]1NC(=O)CCn1ccnc1C`, the “Percent Effect” value is given as 0.5076%.
Turning to `CS(=O)(=O)N1CCC(C(=O)N2CCOc3ccccc32)CC1`, the “Percent Effect” value is reported as 5.703%.
As to `Cc1nc(CN2CCCC(N(C)c3cnc4ccccc4n3)C2)no1` (centres undefined), the “Percent Effect” value is -0.8744%.
In the case of `CNC(=O)C1CCN(c2nccc(CCC(F)(F)F)n2)C1` (centres undefined), the “Percent Effect” value is -10.68%.
Take `CCCS(=O)(=O)N1CC(=O)N(Cc2ccccc2OC)CC(O)C1` (centres undefined): the “Percent Effect” value is on record as 89.31%.
In the case of `Cc1cnc(N2CCC(c3ccccc3)CC2)nc1-c1ccnn1C`, the “Percent Effect” value amounted to -8.504%.
As for `CN(Cc1ccon1)C1CCN(c2cccc(-c3cscn3)c2)CC1`, the “Percent Effect” value was found to be -11.17%.
With `O=C(c1cccs1)N1CC[C@H]2[C@@H]1CCC(=O)N2c1cccnc1`, the “Percent Effect” value is on record as -2.771%.
Turning to `COCCn1ccnc1CN1CCc2[nH]cnc2C1c1cccc(O)c1` (centres undefined), the “Percent Effect” value was 85.01%.
Regarding `Cc1ccc(C(=O)NS(=O)(=O)c2ccccc2C)c(=O)[nH]1`, the “Percent Effect” value was -8.925%.
Under `CNS(=O)(=O)c1ccc(C(=O)N2CCCCC2c2ccc(C)cc2)o1` (centres undefined) stands 124%.
Take `Cc1noc2ncc(C(=O)N3CCCC(n4ccnc4C)C3)cc12` (centres undefined): the “Percent Effect” value is recorded as -5.392%.
For `CC(C)c1csc(C2CCCN(C(=O)c3ncccn3)C2)n1` (centres undefined), the “Percent Effect” value is listed as 1.009%.
On to `COc1ccc(C[C@H]2CN(c3nnc(C)s3)CC[C@@H]2OC)cc1.O=C(O)C(F)(F)F`, for which the “Percent Effect” value is 83.05%.
For the molecule `Cc1ccc(CN2CCc3c(C(=O)N(C)C)n[nH]c3C2)o1`, the “Percent Effect” value is -11.98%.
In the case of `O=C1COC2(CCN(Cc3ccccn3)CC2)CN1CC1CC1`, the “Percent Effect” value is 3.205%.
As for `Cc1cnc(NC(=O)N2CCC(N3CCCCC3=O)CC2)s1`, the figure is 0.5285%.
Under `Cc1nc(-c2ccccc2)n(CC(=O)NCC(C)C)n1` stands -0.5584%; under `O=C1CCC[C@]2(CN(S(=O)(=O)N3CCCCC3)C[C@H]2c2cccnc2)N1`, 175%.
With `CCN(CCO)C(=O)c1cc(Cn2c(C)nc3ccccc32)[nH]n1`, the “Percent Effect” value turned out to be 148%.

(Values after ChEMBL document CHEMBL3988442, “University of Dundee, Small-Polar-MMV Screening Library” (2021).)
